# Results taken from PubChem BioAssay (EPA / NIEHS).
# Where “and” joins values, the source holds several entries; their conditions need not be identical. Identical values can stand only once. Inconclusive results are not listed. Calls of active or inactive are those of the source. The calls were made as follows: active = hit-call score of the fitted dose curve at least 0.9, where 1 is the maximum; inconclusive = response in the unintended direction; inactive = score below 0.9.
# Experiments:
# [1] = system: turtle Estrogen Receptor (ESR1), gene 101933533; assay: ATG_trERa_XSP1: Attagene TRANS-FACTORIAL Multi-Species (XSP1) HepG2 Assay for turtle Estrogen Receptor (ESR1) (AID 2283781)
# Outline: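 Transactivation measured 24 h post-dose as reporter mRNA (RT-PCR, fluorescent capillary electrophoresis) from an NR-Gal4 turtle ER construct in HepG2. Medium included 3 nM 6-alpha-fluorotestosterone; increase over DMSO fitted.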
# [2] = biological target: Estrogen receptor beta (Homo sapiens) (UniProt Q92731); assay: ATG_hERb_XSP1: Attagene TRANS-FACTORIAL Multi-Species (XSP1) HepG2 Assay for human Estrogen Receptor (ESR2) (AID 2283788)
# Outline: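 HepG2 cells transiently transfected with multiplexed GAL4-UAS reporter units carrying chimeric human ERβ-Gal4; 24 h compound exposure with 3 nM 6-alpha-fluorotestosterone present. Reporter mRNA quantified by RT-PCR, FAM labelling and capillary electrophoresis; gain-of-signal fitted versus DMSO.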
# [3] = ATG_M_19_XSP1: Attagene TRANS-FACTORIAL Multi-Species (XSP1) HepG2 Assay for M19 Transcription Factor (Internal Marker) (AID 2283798)
# Outline: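 Readout is reporter mRNA induction quantified via RT-PCR, 6-FAM labeling, HpaI digestion and capillary electrophoresis, fitted in the positive direction versus DMSO baseline. Transfected HepG2 cells exposed 24 h, medium including 3 nM 6-alpha-fluorotestosterone.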
# [4] = system: zebrafish Peroxisome Proliferator-activated Receptor gamma (PPARg), gene 557037; assay: ATG_zfPPARg_XSP1: Attagene TRANS-FACTORIAL Multi-Species (XSP1) HepG2 Assay for zebrafish Peroxisome Proliferator-activated Receptor gamma (PPARg) (AID 2283801)
# Outline: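 Trans-activation readout of chimeric zebrafish PPARg–GAL4 in transiently transfected human HepG2 cells, 24 h chemical exposure (medium includes 3 nM 6-alpha-fluorotestosterone). Reporter transcripts measured by RT-PCR and capillary electrophoresis, fitted as gain over DMSO.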
# [5] = biological target: Nuclear receptor subfamily 1 group I member 2 (Mus musculus) (UniProt O54915); assay: ATG_mPXR_XSP1: Attagene TRANS-FACTORIAL Multi-Species (XSP1) HepG2 Assay for mouse Pregnane X Receptor (PXR) (AID 2283803)
# Outline: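 Transiently transfected HepG2 cells expressing a receptor-Gal4 chimera drive a GAL4-UAS reporter; 3 nM 6-alpha-fluorotestosterone included. Reporter mRNA read 24 h post-dose by RT-PCR and capillary electrophoresis; gain of signal relative to DMSO.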
# [6] = system: turtle Thyroid Hormone Receptor, alpha (TRa), gene 101949057; assay: ATG_trTRa_XSP1: Attagene TRANS-FACTORIAL Multi-Species (XSP1) HepG2 Assay for turtle Thyroid Hormone Receptor, alpha (TRa) (AID 2283806)
# Outline: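 After 24 h chemical exposure, reporter transcripts were measured by RT-PCR with fluorescent primer extension, HpaI digestion and capillary electrophoresis. Cells were transiently transfected HepG2 expressing exogenous NR-Gal4 chimeras; medium contained 3 nM 6-alpha-fluorotestosterone; fitted upward relative to DMSO.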
# [7] = ATG_XTT_Cytotoxicity_XSP1: Cytotoxicity Assessment in the Attagene TRANS-FACTORIAL Multi-Species (XSP1) HepG2 Assay (AID 2283810)
# Outline: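 XTT viability readout taken at 24 hours post-dosing in HepG2 liver cells co-treated with 3 nM 6-alpha-fluorotestosterone. Signal loss relative to DMSO controls reflects cytotoxicity.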
# [8] = ATG_M_06_XSP2: Attagene TRANS-FACTORIAL Multi-Species (XSP2) HepG2 Assay for M06 Transcription Factor (Internal Marker) (AID 2283811);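 also: internal background marker reporter mRNA measured by RT-PCR and capillary electrophoresis; hits are increases in signal above the DMSO baseline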
# Outline: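 Internal-marker reporter transcript, quantified by RT-PCR, 6-FAM labelling, HpaI digestion and capillary electrophoresis, 24 hours after dosing transfected HepG2 cells with 3 nM 6-alpha-fluorotestosterone and 1.5 nM norgestrel present; DMSO baseline.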
# [9] = system: turtle Estrogen Receptor (ERa), gene 101933533; assay: ATG_trERa_XSP2: Attagene TRANS-FACTORIAL Multi-Species (XSP2) HepG2 Assay for turtle Estrogen Receptor (ERa) (AID 2283812);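 also: actives raise reporter signal above DMSO so AC50 reflects agonist activity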
# Outline: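 Readout is reporter mRNA quantified by RT-PCR with capillary electrophoresis after 24 h compound exposure, increase relative to DMSO. Uses transiently transfected human HepG2 liver cells carrying a chimeric turtle ERa-Gal4 receptor driving GAL4-UAS reporters.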
# [10] = biological target: Estrogen receptor beta (Homo sapiens) (UniProt Q92731); assay: ATG_hERb_XSP2: Attagene TRANS-FACTORIAL Multi-Species (XSP2) HepG2 Assay for human Estrogen Receptor (ERb) (AID 2283813);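 also: actives raise reporter mRNA above DMSO so AC50 reflects agonist induction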
# Outline: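 Transient TRANS reporter system in HepG2: after 24 h of chemical, RNA is reverse-transcribed, reporter cDNA amplified, FAM-labelled and sized by capillary electrophoresis. Induction of the human ERb-Gal4 reporter is measured relative to DMSO.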
# [11] = biological target: zebrafish Estrogen Receptor (ER1), esr1 (gene 259252) (UniProt P57717); assay: ATG_zfER1_XSP2: Attagene TRANS-FACTORIAL Multi-Species (XSP2) HepG2 Assay for zebrafish Estrogen Receptor (ER1) (AID 2283816)
# Outline: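 After 24 h compound exposure, RNA from transfected HepG2 cells was reverse-transcribed and reporter transcripts resolved by capillary electrophoresis. The TRANS format reads exogenous zebrafish ER1-Gal4 chimera activity on GAL4-UAS elements; gain of signal against DMSO.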
# [12] = biological target: chicken Estrogen Receptor (ERa), ESR1 (gene 396099) (UniProt P06212); assay: ATG_chERa_XSP2: Attagene TRANS-FACTORIAL Multi-Species (XSP2) HepG2 Assay for chicken Estrogen Receptor (ERa) (AID 2283817);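 also: actives raise reporter signal above DMSO so AC50 reflects ER activation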
# Outline: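 Reporter mRNA induction read by RT-PCR, fluorescent labelling and capillary electrophoresis after 24 h exposure; positive-direction fit against DMSO baseline. HepG2 cells transfected with multiplexed GAL4-UAS units including chicken ERa chimera; medium contained 3 nM 6-alpha-fluorotestosterone plus 1.5 nM norgestrel.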
# [13] = system: frog Estrogen Receptor (ER), gene 398734; assay: ATG_frER1_XSP2: Attagene TRANS-FACTORIAL Multi-Species (XSP2) HepG2 Assay for frog Estrogen Receptor (ER) (AID 2283821);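 also: hits raise reporter mRNA above DMSO baseline so potency means agonist or activator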
# Outline: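 HepG2 cells transiently transfected with multiplexed GAL4-UAS reporter units expressing chimeric NR-Gal4 proteins (TRANS format) were dosed for 24 h. Reporter mRNA was quantified by RT-PCR, FAM primer extension, HpaI digestion and capillary electrophoresis; gain of signal relative to DMSO.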
# [14] = system: zebrafish Estrogen Receptor (ER2b), gene 317733; assay: ATG_zfER2b_XSP2: Attagene TRANS-FACTORIAL Multi-Species (XSP2) HepG2 Assay for zebrafish Estrogen Receptor (ER2b) (AID 2283823);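 also: fitted upward as reporter gain over DMSO so potency reflects activation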
# Outline: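 Reporter transcripts quantified by RT-PCR, fluorescent labelling and capillary electrophoresis after 24 h dosing of transfected HepG2 expressing zebrafish ER2b-GAL4 fusion. Medium contained 3 nM 6-alpha-fluorotestosterone plus 1.5 nM norgestrel; DMSO baseline.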
# [15] = system: zebrafish Estrogen Receptor (ER2a), gene 317734; assay: ATG_zfER2a_XSP2: Attagene TRANS-FACTORIAL Multi-Species (XSP2) HepG2 Assay for zebrafish Estrogen Receptor (ER2a) (AID 2283818);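 also: hits raise reporter mRNA so AC50 reflects activation of zebrafish ER2a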
# Outline: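 Multiplexed trans-reporter readout: RT-PCR then capillary electrophoresis of reporter transcripts after 24 h compound treatment. Human HepG2 carries transfected zebrafish ER2a-Gal4 chimera; 3 nM 6-alpha-fluorotestosterone plus 1.5 nM norgestrel present. Induction scored against DMSO.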
# [16] = system: chicken Androgen Receptor (AR), gene 422165; assay: ATG_chAR_XSP2: Attagene TRANS-FACTORIAL Multi-Species (XSP2) HepG2 Assay for chicken Androgen Receptor (AR) (AID 2283819);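 also: hits raise reporter mRNA above DMSO so potency is for activation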
# Outline: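 Readout is reporter mRNA induction via RT-PCR/capillary electrophoresis after 24 h chemical exposure, positive direction relative to DMSO. Transiently transfected HepG2 express chimeric chicken AR–GAL4; AR stimulated by 3 nM 6-alpha-fluorotestosterone and 1.5 nM norgestrel.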
# [17] = system: zebrafish Androgen Receptor (AR), gene 100005148; assay: ATG_zfAR_XSP2: Attagene TRANS-FACTORIAL Multi-Species (XSP2) HepG2 Assay for zebrafish Androgen Receptor (AR) (AID 2283825);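 also: hits raise reporter mRNA above DMSO so AC50 reflects agonist-type gain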
# Outline: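 After 24 h compound exposure in medium with 3 nM 6-alpha-fluorotestosterone plus 1.5 nM norgestrel, HepG2 cells carrying zebrafish AR–GAL4 reporter constructs were assessed for reporter mRNA gain by RT-PCR and capillary electrophoresis.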
# Estrogen receptor beta (Homo sapiens), sequence (Q92731 whole entry, looked up, the tested form may be a part): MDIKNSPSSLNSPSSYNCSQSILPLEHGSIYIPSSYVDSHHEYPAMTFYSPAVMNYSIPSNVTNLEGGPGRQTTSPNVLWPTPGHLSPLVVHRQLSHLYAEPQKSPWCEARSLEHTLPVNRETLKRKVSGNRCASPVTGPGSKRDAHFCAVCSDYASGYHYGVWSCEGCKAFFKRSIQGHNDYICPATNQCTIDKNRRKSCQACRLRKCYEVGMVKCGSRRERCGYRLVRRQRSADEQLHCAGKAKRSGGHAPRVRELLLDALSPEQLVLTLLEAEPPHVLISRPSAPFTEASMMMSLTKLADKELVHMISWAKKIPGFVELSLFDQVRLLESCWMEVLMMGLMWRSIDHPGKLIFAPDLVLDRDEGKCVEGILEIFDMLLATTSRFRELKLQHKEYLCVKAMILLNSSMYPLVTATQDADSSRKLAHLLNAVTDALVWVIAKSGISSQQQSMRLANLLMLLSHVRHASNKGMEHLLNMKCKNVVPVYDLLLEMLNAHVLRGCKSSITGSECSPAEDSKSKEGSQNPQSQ
# zebrafish Estrogen Receptor (ER1), esr1 (gene 259252), sequence (P57717 whole entry, looked up, the tested form may be a part): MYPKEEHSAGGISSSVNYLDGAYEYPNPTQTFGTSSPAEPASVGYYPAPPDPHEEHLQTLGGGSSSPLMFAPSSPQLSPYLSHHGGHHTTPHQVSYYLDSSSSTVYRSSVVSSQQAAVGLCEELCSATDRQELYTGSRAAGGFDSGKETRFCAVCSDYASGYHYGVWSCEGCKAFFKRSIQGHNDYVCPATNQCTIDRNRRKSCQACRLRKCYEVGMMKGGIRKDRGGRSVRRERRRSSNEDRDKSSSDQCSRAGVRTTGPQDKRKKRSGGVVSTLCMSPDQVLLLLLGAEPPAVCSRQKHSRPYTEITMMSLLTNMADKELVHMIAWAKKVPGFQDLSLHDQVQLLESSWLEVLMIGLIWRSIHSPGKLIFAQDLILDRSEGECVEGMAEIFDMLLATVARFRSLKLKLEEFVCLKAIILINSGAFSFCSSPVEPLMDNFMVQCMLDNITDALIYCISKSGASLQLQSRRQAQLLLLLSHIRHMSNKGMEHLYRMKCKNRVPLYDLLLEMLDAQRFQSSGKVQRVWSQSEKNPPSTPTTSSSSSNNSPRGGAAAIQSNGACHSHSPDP
# Nuclear receptor subfamily 1 group I member 2 (Mus musculus), sequence (O54915 whole entry, looked up, the tested form may be a part): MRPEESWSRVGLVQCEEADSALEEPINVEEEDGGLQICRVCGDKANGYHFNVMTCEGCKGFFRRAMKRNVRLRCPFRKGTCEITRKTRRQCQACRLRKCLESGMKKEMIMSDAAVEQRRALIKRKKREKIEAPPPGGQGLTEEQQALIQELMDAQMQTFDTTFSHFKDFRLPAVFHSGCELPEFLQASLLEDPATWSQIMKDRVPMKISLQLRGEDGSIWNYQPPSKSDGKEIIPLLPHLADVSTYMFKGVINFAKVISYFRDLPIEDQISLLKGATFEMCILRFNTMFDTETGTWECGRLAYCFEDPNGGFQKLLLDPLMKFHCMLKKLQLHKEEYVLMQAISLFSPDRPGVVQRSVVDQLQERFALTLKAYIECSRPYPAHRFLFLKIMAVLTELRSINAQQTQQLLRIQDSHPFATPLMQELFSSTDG
# chicken Estrogen Receptor (ERa), ESR1 (gene 396099), sequence (P06212 whole entry, looked up, the tested form may be a part): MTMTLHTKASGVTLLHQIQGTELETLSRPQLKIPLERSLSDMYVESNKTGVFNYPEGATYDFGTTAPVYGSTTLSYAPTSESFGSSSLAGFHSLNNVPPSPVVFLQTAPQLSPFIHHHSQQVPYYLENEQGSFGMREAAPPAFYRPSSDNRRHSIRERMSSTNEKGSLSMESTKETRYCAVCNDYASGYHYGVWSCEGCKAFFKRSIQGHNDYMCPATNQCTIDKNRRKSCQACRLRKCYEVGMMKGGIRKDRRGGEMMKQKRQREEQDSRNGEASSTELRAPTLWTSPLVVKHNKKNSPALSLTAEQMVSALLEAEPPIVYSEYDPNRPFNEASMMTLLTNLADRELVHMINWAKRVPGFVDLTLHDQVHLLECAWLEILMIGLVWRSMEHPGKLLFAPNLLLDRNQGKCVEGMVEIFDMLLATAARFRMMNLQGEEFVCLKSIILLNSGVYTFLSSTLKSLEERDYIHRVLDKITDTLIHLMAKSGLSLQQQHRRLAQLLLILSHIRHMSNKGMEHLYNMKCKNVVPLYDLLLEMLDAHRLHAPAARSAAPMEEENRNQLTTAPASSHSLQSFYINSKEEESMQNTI
smiles,measurement,setting,value
C(=C(c1ccccc1)c1ccccc1)c1ccccc1,AC50,[1],20.8 nM (active)
same,AC50,[2],17 nM (active)
same,outcome,[3],inactive
same,outcome,[4],inactive
same,outcome,[5],inactive
same,outcome,[6],inactive
same,outcome,[7],inactive
same,outcome,[8],inactive
same,AC50,[9],39.9 nM (active)
same,outcome,[10],inactive
same,outcome,[11],inactive
same,AC50,[12],29.1 nM (active)
same,outcome,[13],inactive
same,AC50,[14],165 nM (active)
c1ccc(B(c2ccccc2)c2ccccc2)cc1,AC50,[15],7.9 µM (active) and 9.53 µM (active)
same,outcome,[16],inactive
C#C[C@]1(O)CC[C@H]2[C@@H]3CCc4cc(OC)ccc4[C@H]3CC[C@@]21C,AC50,[15],0.272 nM (active) and 0.0819 nM (active)
O=C(OCCOCCOCCOC(=O)c1ccccc1)c1ccccc1,outcome,[16],inactive
same,outcome,[17],inactive
